Hits are enriched below; roughly 1.3% of the tested compounds scored in any of these assays.
Apoferritin bind: binds horse apoferritin like a general anesthetic; Potency, µM (titrated, usually from 77.5 µM), inactives show at the highest dose activity change, negative = displacement, most hits filed as inhibitors; apoferritin/1-aminoanthracene competitive binding, fluorescence; hit rate 0.074% among 350,000; P02791; AID 485281; also: nearly all actives have a fitted effect of over 20% in size
Target sequence (P02791 2-175 limits assumed): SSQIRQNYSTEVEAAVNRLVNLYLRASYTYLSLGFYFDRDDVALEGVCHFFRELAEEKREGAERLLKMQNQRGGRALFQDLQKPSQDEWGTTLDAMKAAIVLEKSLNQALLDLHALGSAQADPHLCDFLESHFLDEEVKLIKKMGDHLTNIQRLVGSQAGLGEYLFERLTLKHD
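Read-out: endpoint 1-AMA fluorescence, excitation 380 nm and emission 535 nm, after compounds sit 10 min at room temperature with 10 uM horse-spleen apoferritin in 50% saturated 1-AMA/PBS. Values come from four-parameter Hill fits.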
TrxR1 substrate: is turned over as a substrate by rat TrxR1; O89049; purified TrxR1 substrate turnover, NADPH consumption readout; Potency, µM (highest dose often 114 µM), inactives show top-dose activity change, negative = substrate turnover; hit rate 0.01% among 390,000; AID 588456; also: nearly all actives have a fitted effect of over 50% in size
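Rat TrxR1, dispensed at 90 nM, was prereduced with 400 uM NADPH (final) for 5 min at ~22 deg C, then incubated with compound 15 min before 400 uM selenite. A first-read NADPH fluorescence drop versus no-compound background flagged substrates.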
GALK inhibitor: galactokinase (human) inhibition; P51570; Purified GALK, Kinase-Glo residual ATP luminescence; Potency, µM (top dose mostly 57.5 µM), for the others: at the highest dose activity change, negative = inhibition, hits mostly inhibitors; hit rate 0.007% among 270,000; AID 1868
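Human GALK (5 nM) with 35 uM ATP and 100 uM galactose in 20 mM HEPES pH 8.0, 5 mM MgCl2, 60 mM NaCl, 1 mM DTT, 0.01% BSA. After 1 h at room temperature, leftover ATP was read by Kinase-Glo Plus luminescence.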
PKM2 act: increases activity of human pyruvate kinase M2. P14618. purified PKM2, Kinase-Glo ATP luminescence, activation; response scale: 0% is enzyme alone, no compound. Potency, µM (titrated, usually from 57.5 µM), for inactives: at the highest dose activation, most hits filed as activators. hit rate 0.34% among 260,000; also: nearly all actives have a fitted effect of over 55% in size
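Purified hPK-M2 (>95%) run at intermediate activity with 0.1 mM ADP and 0.5 mM PEP in 50 mM imidazole pH 7.2, KCl, MgCl2; 1 h room temperature. ATP formed read by Kinase-Glo luminescence; normalized to uninhibited and no-enzyme controls.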
rTrxR1 inhibitor: rat TrxR1 inhibition | Potency, µM (titrated, usually from 114 µM), for inactives: at the top dose activity change, negative = inhibition, hits mostly inhibitors | recombinant rTrxR1, NADPH fluorescence consumption, selenite substrate | hit rate 1% among 390,000; also: nearly all actives have a fitted effect of over 65% in size
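Rat TrxR1 (90 nM in the dispensed reagent) was pre-reduced with 400 uM NADPH for 5 min at room temperature, then incubated with compound for 15 min. After 400 uM selenite was added, NADPH fluorescence (Ex 340/Em 450 nm) was followed for 8 min.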
IDH1 R132H inh: human IDH1 R132H inhibition; Potency, µM (highest dose often 76.6 µM), for inactives: top-dose activity change, negative = inhibition, most hits filed as inhibitors; AID 602179; IDH1-R132H enzyme, NADPH consumption, diaphorase/resazurin fluorescence; hit rate 0.093% among 390,000; also: nearly all actives have a fitted effect of over 65% in size
Target sequence (O75874 whole entry R132H, stated change not applied): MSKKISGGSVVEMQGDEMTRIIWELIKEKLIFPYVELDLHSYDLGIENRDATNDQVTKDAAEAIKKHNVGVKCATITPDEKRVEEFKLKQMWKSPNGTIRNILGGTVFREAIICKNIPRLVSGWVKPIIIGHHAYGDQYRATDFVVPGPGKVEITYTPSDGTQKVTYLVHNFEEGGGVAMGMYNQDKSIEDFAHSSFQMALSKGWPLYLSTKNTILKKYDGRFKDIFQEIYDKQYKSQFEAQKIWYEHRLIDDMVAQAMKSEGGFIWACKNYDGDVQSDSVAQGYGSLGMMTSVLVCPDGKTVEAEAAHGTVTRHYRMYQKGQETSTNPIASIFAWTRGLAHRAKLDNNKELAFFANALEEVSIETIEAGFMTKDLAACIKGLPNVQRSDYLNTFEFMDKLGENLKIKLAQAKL
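IDH1-R132H (0.5 ug/mL) preincubated 30 min with compound, then NADPH (0.016 mM) and alpha-KG (2 mM) added; 80 min at RT, pH 7.5. Remaining NADPH coupled via diaphorase/resazurin to fluorescence (540/590 nm); concentration-response curves normalized to no-enzyme control.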
An asterisk follows results filed as active; i = inactive; ? = inconclusive; . = no result given; [ ] = another dose, or the depositor's remark. Calls follow the shape of the dose curve; as a rule, active = well fitted curve in the direction sought with a large enough effect; inconclusive = small, poorly fitted or top-dose-only effect, or another doubt; inactive = no such curve, though single readings can be large; an effect the other way counts as inactive or inconclusive. % is scaled to controls: 0 for no effect and ±100 for the full control effect; potency is read from the fitted curve at half-maximal effect.

SMILES	Apoferritin bind	TrxR1 substrate	GALK inhibitor	PKM2 act	rTrxR1 inhibitor	IDH1 R132H inh
CCN(CC)CCNC(=O)c1ccc(NC(=O)c2cc(-c3ccco3)nc3ccccc23)cc1	-10%	21%	7%	8%	?	3%
COc1ccc(-c2cc3nc(C)c(CCC(=O)Nc4ccc(F)cc4F)c(C)n3n2)c(OC)c1	-13%	43%	.	.	52%	-9%
Cn1nnc2sc3c(c2c1=O)CCCC3	32µM*	9%[57.1 µM]	-1%	2%	17%[57.1 µM]	1%
CC(C)C(=O)Nc1nnc(NC(=S)Nc2ccccc2)s1	-12%	2%[57.1 µM]	-2%	-2%	10µM*	0%
O=C1C2C3C=CC(C4CC34)C2C(=O)N1/N=C/c1ccc([N+](=O)[O-])o1 (configuration not stated)	-20%	-4%[57.1 µM]	-1%	0%	14µM*	1%
COc1ccccc1CCNC(=O)c1ccc2c(c1)c(C)c(C)n2C	-9%	9%[57.1 µM]	.	.	18%[57.1 µM]	-1%
COc1ccc(C(=O)NC(=S)Nc2cccnc2)cc1[N+](=O)[O-]	-1%	-3%	10%	-3%	10µM*	-8%
Cc1ccc(-c2nc3cnccn3c2Nc2c(C)cccc2C)o1	335%	11%	2%	-11%	14µM*	2%
Cc1ccc(C)c(-n2nnnc2SCC(=O)c2ccc3c(c2)NC(=O)CO3)c1	?	1%	-1%	14µM*	-1%	3%
O=C(CC1N=C2c3ccccc3N=C(SCc3ccccc3F)N2C1=O)NCCc1ccccc1 (configuration not stated)	?	14%[57.1 µM]	.	.	8%[57.1 µM]	13%
NS(=O)(=O)c1ccc(NC(=S)NC(=O)c2cccs2)cc1	2%	-1%	-2%	2%	11µM*	-6%
O=C1/C(=C/c2ccc(O)c(O)c2)Oc2ccccc21	-6%	.	.	.	.	.
Cc1ccc(S(=O)(=O)/N=C(\Sc2ccccc2)c2ccccc2)cc1	-22%	14%	3%	-5%	2.8µM*	1%
CC(C)S(=O)(=O)c1oc(-c2cccs2)nc1S(=O)(=O)c1ccc(F)cc1	-10%	29%	.	.	0.71µM*	36%
COc1ccc(Cl)cc1NC(=O)CSc1nc2c(oc3ccccc32)c(=O)n1Cc1ccco1	9%	0%	.	.	3%	5%
Cc1ccc(Sc2c(C)nn(C(=O)COc3ccc(F)cc3)c2C)cc1	8%	11%	.	.	23%	23%
Cc1nc2ccc(Cc3ccc4nc(C)[nH]c4c3)cc2[nH]1	-3%	5%	-2%	-14%	10%	9%
COc1cc(-c2ccno2)ccc1S(=O)(=O)N1CCN(c2ccc(C(C)=O)cc2)CC1	-9%	2%[57.1 µM]	.	.	12%[57.1 µM]	0%
COc1ccc(CCNC(=O)Cn2cc(S(=O)(=O)Cc3cccc(Cl)c3)c3ccccc32)cc1OC	-1%	-5%	.	.	7%	9%
CCOc1cccc2sc(N3CCN(C(=O)C(C)(C)C)CC3)nc12	0%	5%[57.1 µM]	.	.	14%[57.1 µM]	8%
Cc1cccc(NC(=S)NCC23C=CC(O2)C2C(=O)N(c4ccc(Cl)cc4)C(=O)C23)c1 (configuration not stated)	0%	-1%	0%	25%	7.9µM*	-3%
CC(C)C[C@H](NC(=O)[C@@H]1CCC(=O)N1)C(=O)N[C@@H](Cc1ccc(O)cc1)C(=O)N[C@@H](CCC(=O)O)C(=O)N[C@@H](CC(N)=O)C(=O)N[C@@H](CCCCN)C(=O)N1CCC[C@H]1C(=O)N[C@@H](CCCN=C(N)N)C(=O)N[C@@H](CCCN=C(N)N)C(=O)N1CCC[C@H]1C(=O)N[C@@H](Cc1ccc(O)cc1)C(=O)O	-13%	.	.	.	.	.
Cc1cc(C)nc(S/C=C/C(=O)c2ccccc2F)n1	1%	11%[57.1 µM]	0%	5%	2µM*	6%
O=C(Nc1ccc2nc(-c3ccco3)c(-c3ccco3)nc2c1)N1CCN(c2ccccn2)CC1	-14%	-12%	-1%	?	1.4µM*	-1%
CC(=O)c1ccc(NC(=O)CSc2nc(-c3ccccc3C)nc3c2c(=O)n(C)c(=O)n3C)cc1	?	3%[57.1 µM]	.	.	7%[57.1 µM]	17%
SMILES	Apoferritin bind	TrxR1 substrate	GALK inhibitor	PKM2 act	rTrxR1 inhibitor	IDH1 R132H inh
Cc1nc(-c2cccc(S(=O)(=O)N3CCC(C(=O)NCc4ccccc4)CC3)c2)no1	-13%	-9%[57.1 µM]	.	.	-2%[57.1 µM]	38%
O=[N+]([O-])c1cccc(S(=O)(=O)c2ccc(NCCOCCO)c([N+](=O)[O-])c2)c1	-5%	-6%	0%	.	?	-10%
Cc1ccc(S(=O)(=O)N[C@H](C(=O)Oc2ccc3c(C(F)(F)F)cc(=O)oc3c2)c2ccccc2)cc1	i	28%[57.1 µM]	2%	-3%	-18%[57.1 µM]	4%
O=S(=O)(c1ccc(Oc2ccc3c(c2)OCO3)c(S(=O)(=O)N2CCOCC2)c1)N1CCOCC1	.	-5%	.	.	-9%	.
CCCCCCCCCCCNC(=O)c1ccoc1C	-1%	-5%	-3%	10%	20µM*	0%
CCCCCCCCN1[C@@H](CC(=O)O)c2ccc(/C=C/C(=O)O)cc2S1(=O)=O	.	-1%	.	.	5%	.
O=C(CN1CCN(Cc2ccccc2)CC1)N1CCCc2c1c(=O)oc1ccc(O)cc21	-10%	-15%	1%	?	-10%	5%
O=C(CCl)N=c1sccn1Cc1ccc(Cl)cc1Cl	?	1%	1%	4%	32µM*	0%
Cc1cccc(CN2CCN(C(=O)CCl)CC2)c1	0%	7%	1%	-17%	11µM*	1%
Cc1ccc(NC(=O)CN2C(=O)COc3ccc(S(=O)(=O)N4CCOCC4)cc32)c(Cl)c1	-11%	7%	.	.	23%	-4%
CC(C)(C)OC(=O)NCCc1nnc(S(=O)(=O)Cc2ccc(Cl)cc2Cl)o1	?	11%[57.1 µM]	7%	-2%	0.4µM*	4%
CCOC(=O)C1CCN(c2nc3ccccc3nc2C(C#N)C(=O)NCCc2ccccc2)CC1 (configuration not stated)	14µM*	.	-1%	18%	.	.
Cc1cccc(NC(=O)C2CC(=O)n3cnnc3S2)c1 (configuration not stated)	-24%	-3%	-3%	9%	7.1µM*	-6%
O=C(CSc1nnc(-c2ccc(Cl)cc2)n1Cc1ccco1)c1cccs1	-18%	-6%	-2%	0%	35µM*	5%
CC(C)OC(=O)CC(=O)c1sc2nc3c(cc2c1N)CN(C)CC3	-8%	-1%[57.1 µM]	4%	6%	20µM*	7%
Cc1ccc(C(=O)/C=C/C(=O)c2ccc(C)cc2)cc1	-10%	2%[57.1 µM]	-1%	?	3.2µM*	0%
C[C@@H]1[C@H](c2ccccc2)OCCS(=O)(=O)N1Cc1cccc(Cl)c1	.	-3%	.	.	6%	.
COc1ccc(F)cc1S(=O)(=O)NCC(c1ccco1)S(=O)(=O)c1ccc(F)cc1 (configuration not stated)	0%	-6%[57.1 µM]	.	.	0.89µM*	-7%
COCc1cc(S(=O)c2ccc(Cl)cc2)nc(C)n1 (configuration not stated)	-12%	0%	-1%	3%	14µM*	4%
CCN(CC)CC(C)(C)C(=O)/C=C/c1ccc(/C=C/C(=O)C(C)(C)CN(CC)CC)cc1	.	-11%	.	.	2µM*	1%
N#Cc1ccc(/C=C2\C=Cc3ccccc32)cc1	.	3%	.	.	-2%	.
O=C1SCCN1N=Cc1ccc([N+](=O)[O-])o1	.	-3%[57.1 µM]	.	.	-57%[57.1 µM]	6%
